# Experimental data: PubChem BioAssay AID504466 (National Center for Advancing Translational Sciences (NCATS), 2011)
# The whole screen tested about 330,000 compounds, of which about 4,200 (1.3%) were called active. Entries that show only a call come without a potency. Another 6% or so got no clear call; they are omitted. The sample holds actives, similar compounds and a random draw of the others, so the mix is not that of the screen. Calls follow the shape of the dose curve; as a rule, active = well fitted activation curve with a large enough effect; inconclusive = small, poorly fitted or top-dose-only effect; inactive = no such curve, though single readings can be large or run the other way.
# Assay: qHTS screen for small molecules that induce genotoxicity in human embryonic kidney (HEK293T) cells expressing luciferase-tagged ELG1; also: nearly all actives have a fitted effect of over 60% in size
# Settings: HEK293T ELG1-luciferase reporter, luminescence, 16 h; series mostly up to 46 µM
# Outline: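 DMSO vehicle served as control against compound-treated ELG1-luciferase HEK293T cells; exposure lasted 16 hr at 37 °C and 5% CO2, followed by ONE-Glo luminescence detection after 30 min.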
# Potency is read from the fitted curve at half-maximal effect.
row,Compound,Potency
1,COc1ccc(CCNC(=O)COC(=O)c2cnc(Cl)c(Cl)c2)cc1,inactive
2,COc1c(O)cc2oc(-c3ccc(O)c(O)c3)cc(=O)c2c1O,20.6 µM (active)
3,CCCc1cc(=O)[nH]c(SCC(=O)Nc2ccc(C(=O)Nc3ccccc3OC)cc2)n1,inactive
4,O=C(Nc1cc(C(F)(F)F)ccc1Cl)C(=O)N1CCCCC1,inactive
5,C[C@@H]1CN([C@H](C)CO)C(=O)c2cc(NC(=O)NC3CCCCC3)ccc2O[C@H]1CN(C)S(C)(=O)=O,inactive
6,CN(CCO)c1ccc(/C=N/Nc2nncc3ccccc23)cc1,0.116 µM (active)
7,Cc1cccc2c1N(CCOc1ccccc1)C(=O)C2=O,inactive
8,Clc1ccc(Nc2nc(-c3cccs3)cs2)nc1,1.16 µM (active)
9,O=C(CSc1nc2ccccc2c(=O)n1-c1ccccc1F)N1CCOCC1,inactive
10,CCN(CC)S(=O)(=O)c1ccc(C)c(NC(=O)COc2ccc(Br)cc2Cl)c1,inactive
11,CCC(CO)Oc1cc(NC(=O)c2cccc3ccccc23)c2ncn(C(C)C)c2c1 (centres undefined),inactive
12,Cc1cc(S(=O)(=O)N2CCOCC2)ccc1OCC(=O)N1CCOCC1,inactive
13,Cc1sc(NC(=O)c2ccc3ncsc3c2)c(C(N)=O)c1C,2.31 µM (active)
14,CCCSc1nc2sc3c(c2c(=O)n1-c1ccc(OC)cc1)CCN(C)C3,inactive
15,Cc1noc(C)c1C(=O)OC(C)C(=O)Nc1ccc2c(c1)OCO2 (centres undefined),inactive
16,COc1ccc(CCNC(=O)COC(=O)Cc2ccccc2F)cc1,inactive
17,Cc1cc(C)nc(Nc2n[nH]c(-c3ccccc3N)n2)n1,2.31 µM (active)
18,CN(CC(=O)NCCc1ccc(S(N)(=O)=O)cc1)CC(=O)Nc1ccc(F)c(F)c1F,inactive
19,Oc1ccc(/C=N/Nc2ccc(C(F)(F)F)cn2)cc1O,20.6 µM (active)
20,COc1ccc(CNC(=O)C[C@H]2C[C@H](C(=O)N3CCOCC3)[C@@]3(C)c4[nH]c5cc(CCC(=O)N(C)C)ccc5c4CCN3C2=O)cc1OC,inactive
21,Cc1cccc(C)c1-n1c(C)cc(/C=C2\C(=O)NN(c3ccccc3)C2=O)c1C,inactive
22,O=C(NCc1cccnc1)c1cccc(-c2cc3ccccc3oc2=O)c1,inactive
23,O=C(CNC(=O)c1ccccc1)NCC(=O)OCC(=O)c1ccccc1,inactive
24,CCOC(=O)C1=CN(Cc2ccc(Br)cc2)S(=O)(=O)NC1C (centres undefined),inactive
25,CC[C@]1(C(=O)OC)[C@H]2C(=O)N(Cc3ccccc3)C(=O)[C@H]2[C@H]2CN=C(SCc3ccccc3)N21,inactive

row,Compound,Potency
1,CCN(C(=O)COC(=O)CCC(=O)c1cccs1)C1CCCCC1,inactive
2,Cc1ccc2cc(/C=N/NC(=O)[C@@H]3CCCN3)c(Cl)nc2c1,inactive
3,CC(=O)c1ccc2c(c1)OCCOCCOc1ccc(C(C)=O)cc1OCCOCCO2,inactive
4,COc1ccc(-c2nc3cnccn3c2NC2CCCCC2)cc1-c1cccc(Cl)c1,inactive
5,O=C(C[C@H]1C[C@H](C(=O)N2CCOCC2)[C@@]2(CCC3CCCC3)c3[nH]c4ccc(Cl)cc4c3CCN2C1=O)NCc1ccco1,inactive
6,C[C@]12c3[nH]c4ccc(Cl)cc4c3CCN1C(=O)[C@@H](CC(=O)NCCCn1ccnc1)C[C@@H]2C(=O)N1CCOCC1,inactive
7,COc1ccc(CNC(=O)COc2ccccc2C(=O)c2cnn(-c3ccccc3)c2)cc1OC,inactive
8,O=C(CSc1nc2ccccc2c(=O)n1-c1ccc(F)cc1)NC1CC1,inactive
9,COc1cc(N=Cc2c(O)[nH]c3ccccc23)cc(OC)c1OC,inactive
10,C[C@H](CO)N1C[C@H](C)[C@@H](CN(C)C(=O)NC2CCCCC2)Oc2ccc(NC(=O)c3ccncc3)cc2C1=O,inactive
11,CNC(=O)c1ccc2nc(NC(C)=O)sc2c1,18.4 µM (active)
12,c1ccc2[nH]c(-c3nc4ccccc4[nH]3)nc2c1,1.03 µM (active)
13,O=C(COC(=O)COc1ccccc1F)Nc1cccc(S(=O)(=O)N2CCCCC2)c1,inactive
14,CCCOc1ccccc1-c1nc(SCCC(=O)O)n[nH]1,inactive
15,Cc1ccc(-c2nnc(SC(C)C#N)n2N)cc1 (centres undefined),inactive
16,COc1ccc(C(=O)OCC(=O)Nc2cccc(C(C)=O)c2)cc1OC,inactive
17,O=C(Nc1cccnc1)c1cc(Cl)ccc1Cl,inactive
18,Cc1ccc(-c2csc(NC(=O)Cn3[nH]c(=O)c4ccccc4c3=O)n2)cc1,inactive
19,COc1cc(C=NNC(=O)c2cccnc2)ccc1OC(=O)c1ccccc1F,inactive
20,CC(=O)c1sc(NC(=O)C2=NN(c3ccccc3)C(=O)CC2)nc1C,inactive
21,COc1ccc(-c2cc(=O)c3c(O)cc(O[C@@H]4O[C@H](CO[C@@H]5O[C@@H](C)[C@H](O)[C@@H](O)[C@H]5O)[C@@H](O)[C@H](O)[C@H]4O)cc3o2)cc1O,inactive
22,C/C(=N\Nc1ncc(Cl)cc1Cl)c1ccc(S(=O)(=O)NCc2ccco2)cc1,inactive
23,Cc1c(C(=O)Nc2cccc(S(=O)(=O)N3CCOCC3)c2)oc2ccccc12,inactive
24,CCn1nnc2cc(C(=O)Nc3ccc(C(=O)OC(C)C)cc3)ccc21,inactive
25,C=CC[C@H](CC(=O)N(CCO)Cc1ccccc1)C(=O)N[C@@H](COC(=O)[C@@H](CC=C)Cc1ccc(F)cc1)Cc1ccccc1,inactive

row,Compound,Potency
1,Cc1cccc(NC(=O)COc2ccccc2C)n1,18.4 µM (active)
2,Cc1cnc(C(=O)OCC(=O)N2CCc3ccccc32)cn1,inactive
3,O=C(C(=O)N1CCc2ccccc2C1)N1CCc2ccccc2C1,inactive
4,CCN(C(=O)CSc1nnc2ccccn12)C1CCS(=O)(=O)C1 (centres undefined),inactive
5,O=C1c2cccc3c([N+](=O)[O-])ccc(c23)C(=O)N1CC1CCCO1 (centres undefined),20.6 µM (active)
6,COc1ccc(NC(=O)COC(=O)c2n[nH]c3ccccc23)c(OC)c1,inactive
7,N#Cc1nc(-c2cccc3ccccc23)oc1N,inactive
8,O=C(Nc1ccccc1)c1ccc2c(c1)OCCCO2,0.517 µM (active)
9,Cn1c(SCC(=O)c2ccccc2)ncc(C(=O)Nc2ccc(F)cc2)c1=O,inactive
10,CCCn1nnc2sc3c(c2c1=O)CCC(C)C3 (centres undefined),11.6 µM (active)
11,CSc1ccccc1NC(=O)c1cc(Cl)sc1Cl,inactive
12,O=C(OCC(=O)N1CCCCCC1)c1ccc(Br)c(S(=O)(=O)N2CCOCC2)c1,inactive
13,Cc1ccc2cc3cc(C(=O)N4CCCCCC4)oc3nc2c1,0.731 µM (active)
14,C[C@H](CO)N1C[C@H](C)[C@H](CN(C)CC2CC2)Oc2ccc(NC(=O)CCN3CCOCC3)cc2C1=O,inactive
15,Cc1ccc(S(=O)(=O)Nc2ccc3c(c2)C(=O)N([C@H](C)CO)C[C@@H](C)[C@@H](CN(C)C(=O)Nc2cccc4ccccc24)O3)cc1,inactive
16,CC(=O)Oc1ccc2c(c1)C(=O)c1ccccc1C2=O,inactive
17,O=C(c1cnn2ccccc12)N1CCc2ccccc21,4.11 µM (active)
18,Cc1ccc(C(=O)NCC(=O)NC2CC2)cc1,inactive
19,CC(OC(=O)/C=C/c1ccccc1)C(=O)Nc1ccc(C(N)=O)cc1 (centres undefined),inactive
20,COc1ccc2[nH]c3c(c2c1)CCN1C(=O)C(CC(=O)NCCc2ccccn2)C[C@H](C(=O)N2CCOCC2)[C@@]31C (some centres undefined),inactive
21,COc1ccc(NC(=O)N(C)C[C@H]2Oc3ccc(NC(=O)C4CC4)cc3C(=O)N([C@H](C)CO)C[C@@H]2C)cc1,inactive
22,CCn1c(SCc2ccccc2)nc2c(c1=O)SCC2,inactive
23,CCCCOC(=O)Nc1nnc(CC(=O)NCc2ccccc2)s1,inactive
24,COc1ccc(S(=O)(=O)N(C)C[C@H]2Oc3ccc(NS(=O)(=O)c4cccs4)cc3CC(=O)N([C@H](C)CO)C[C@H]2C)cc1,inactive
25,CCN(CC)Cc1cc(C(C)=O)ccc1O,inactive

row,Compound,Potency
1,CC(C)c1nc2cc(C(=O)NC(C)c3cnn(C)c3)ccc2o1 (centres undefined),inactive
2,O=C(NNS(=O)(=O)c1c(F)cc(F)c(Cl)c1F)C12CC3CC(CC(C3)C1)C2,inactive
3,O=C(NCc1ccccn1)c1cc2ccccc2oc1=O,14.6 µM (active)
4,C[C@@H]1CN([C@@H](C)CO)C(=O)c2cc(NC(=O)C3CC3)ccc2O[C@H]1CN(C)C,inactive
5,C[C@@H](CN1CCC[C@H]1CN1C(N)=NC[C@@H]1Cc1ccccc1)N1C[C@@H](Cc2ccccc2)N(CCCC2CCCC2)C1=N,inactive
6,O=C(CCCOc1ccccc1)NNC(=O)c1ccc(Cl)cc1,inactive
7,C(=N/N1CCN(c2ccccc2)CC1)/c1cccs1,14.6 µM (active)
8,CC[C@]1(C(=O)OC)[C@H]2C(=O)N(Cc3ccccc3)C(=O)[C@H]2[C@H]2CN=C(SCc3ccc(C#N)cc3)N21,inactive
9,Cc1cc(C(=O)NNC(=O)c2ccccc2O)c(C)o1,inactive
10,O=C1NC[C@@H](c2ccccc2)OC(=O)[C@H](Cc2ccc(F)cc2)CC/C=C/C[C@H]1CC(=O)N(CCO)Cc1ccccc1,inactive
11,O=C(Nc1sc2c(c1C(=O)O)CCC2)c1ccccc1F,inactive
12,COc1ccc(/C=C(\C#N)C(=O)ONC2=NCCCCC2)cc1,inactive
13,O=C(NC(=S)Nc1ccc(Br)cc1F)C1CCCCC1,inactive
14,CC[C@]1(C(=O)OC)[C@H]2C(=O)N(C)C(=O)[C@H]2[C@H]2CN(C)C(=NCc3ccccc3)N21,inactive
15,FC(F)(F)c1nc2ccccc2nc1N/N=C/c1ccc(Cl)cc1,inactive
16,Cc1occc1C(=O)Nc1cccc(Cn2cccn2)c1,inactive
17,Oc1ccc(/C=N/Nc2nc(-c3ccccc3F)nc3ccccc23)c(O)c1,inactive
18,CCN(CC(=O)NCc1ccc(F)cc1)S(=O)(=O)c1ccc(Cl)s1,inactive
19,Cc1cc(OCc2cc(C(=O)NCc3cc(C(C)C)no3)no2)cc(C)c1Cl,3.66 µM (active)
20,CCNC(=S)N1CCN(S(=O)(=O)c2ccc(Cl)s2)CC1,inactive
21,O=C1[C@@H](c2ccccc2)[C@@H](c2ccccc2)N1c1cccnc1,inactive
22,CCN1C(=O)c2cccc3c(S(=O)(=O)Nc4ccccc4O)ccc1c23,23.1 µM (active)
23,CCn1c(SCC(=O)Nc2ccc3c(c2)OCCO3)nnc1-c1ccncc1,inactive
24,CC(Sc1ccccc1F)C(=O)Nc1cccc(S(=O)(=O)N2CCOCC2)c1 (centres undefined),inactive
